# According to PubChem BioAssay AID2685 (National Center for Advancing Translational Sciences (NCATS), 2010):
# About 2,100 (0.66%) of roughly 320,000 compounds were called active. Inconclusive results (about 53%) are left out. Calls come from the whole dose curve; as a rule, active = well fitted inhibition curve with a large enough effect in the signal ratio, with a control signal flat (not every such curve was filed as active); inconclusive = small, poorly fitted or top-dose-only effect, or effect the other way, or a change in a side signal; inactive = flat fitted curve, though single readings scatter; the % refers to the signal ratio. The full list was thinned out, with actives kept by preference.
# Assay: qHTS Assay for Lipid Storage Modulators in Drosophila S3 Cells;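 for cell number change: cells counted by Cell Tracker Red CMTPX staining in the red channel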; for lipid storage change, negative = inhibition: % is set by controls: 0 for no effect and ±100 for the full control effect
# Settings: BODIPY lipid droplet fluorescence, 18-24 h, cells fed with added oleic acid; cell number change: measured here: cell count max response; series mostly up to 46.1 µM; lipid storage change, negative = inhibition: at the top concentration
# Procedure, shortened: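 Drosophila S3 cells loaded with oleic acid (400 uM, as added) and compounds at several concentrations; lipid droplets imaged by 488-nm laser-scanning cytometry, 500–530 nm intensity and object ratio to cell channel. Percent activity normalized to 20 uM Triacsin C.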
# Potency is the fitted concentration of half-maximal effect.
Structure (SMILES),"lipid storage change, negative = inhibition",cell number change,Potency,outcome
CCn1cc(CNC(=O)/C=C/c2ccc([N+](=O)[O-])cc2)cn1,,-8.84%,,inactive
CSc1ccc(CCNC(=O)CN2C(=O)CCSc3ccccc32)cc1,,2.42%,,inactive
O=C(N/N=C/c1c[nH]c2ccccc12)c1ccn(Cc2ccc(Cl)cc2Cl)n1,-4% (inactive),-11.1%,,
O=C(O)c1c2c(nc3ccc(Cl)cc13)CCC2,,,0.0517 µM (active),
CC(/C=N/NC(=O)c1nnn(-c2nonc2N)c1CN(C)C)=C\c1ccco1,4.3% (inactive),-0.367%,,
CC(C)(C)C(=O)NCCN1CCN(C(=O)C(C)(C)C)CC1,5.31% (inactive),3.18%,,
O=C(O)CCCC(=O)N1CCOCCOCCOCCOCC1,-7% (inactive),22.2%,,
CCOC(=O)c1ccc(NC(=O)c2nc[nH]c2C(=O)N[C@@H](Cc2ccccc2)C(=O)OC(C)(C)C)cc1,,-20.1%,18.4 µM (active),
O=C(NN(CC(O)COc1ccccc1)CC(O)COc1ccccc1)c1ccccc1 (configuration not stated),-2.08% (inactive),-5.14%,,
Cc1cc(C(=O)N/N=C/c2c(CO)cnc(C)c2O)c2ccccc2n1,,-19.9%,5.17 µM (active),
O=C(COc1ccc(S(=O)(=O)N2CCOCC2)cc1)Nc1ccccc1Cl,,7.69%,1.84 µM (active),
Cc1ccc2nc3sc(-c4nnc(-c5ccccc5[N+](=O)[O-])o4)c(N)c3cc2c1,,,,inactive
COc1ccc(CC(=O)NCC2COc3ccccc3O2)cc1 (configuration not stated),-7.76% (inactive),0.718%,,
CNCCCOc1ccc(C)cc1Br,,-34.9%,20.6 µM (active),
O=C(N/N=C\c1cccnc1)C1c2ccccc2Oc2ccccc21,,-0.813%,,inactive
COc1cccc(CC(=O)N(CCC2=CCCCC2)c2c(N)n(Cc3ccccc3)c(=O)[nH]c2=O)c1,24.1% (inactive),-11.8%,,
CCN1CCN(S(=O)(=O)c2cccc3nsnc23)CC1,,-12.7%,,inactive
Cc1sc(-n2cccc2)c(C(=O)O)c1C,,-19.7%,1.84 µM (active),
Cc1ccc(NC(=S)N2CCC(N(C)CC3CCCO3)CC2)cc1 (configuration not stated),1.85% (inactive),14.9%,,
NC(=O)CN1C(=O)C(O)(CC(=O)/C=C\c2ccc3c(c2)OCO3)c2ccccc21 (configuration not stated),3.04% (inactive),-3.53%,,
COc1ccc(OC)c2sc(NC(=O)c3ccc(S(=O)(=O)N4CCOCC4)cc3)nc12,4.31% (inactive),4.36%,,
C/C(=N\O)C(=O)Nc1ccccc1,12.5% (inactive),5.48%,,
CCn1nc(NC(C)=O)c2cc3cccc(C)c3nc21,16% (inactive),,,

Structure (SMILES),"lipid storage change, negative = inhibition",cell number change,Potency,outcome
C/C(=N\NC(=O)c1c(C)nc2ccccn12)c1ccco1,-0.446% (inactive),-20.6%,,
O=C(NC1CCCCC1)c1cc(-c2ccc(F)cc2)on1,,15.8%,23.1 µM (active),
Nc1c(O)ccc2c1C(=O)c1ccccc1C2=O,-9.3% (inactive),-17.1%,,
O=C(CCc1nnc2ccc(NCc3ccccc3Cl)nn12)NC1CCCC1,2.54% (inactive),3.96%,,
CC(=O)NCCc1nc2ccccc2n1Cc1ccccc1,,18.1%,,inactive
COc1ccc(C(=O)OCC(=O)Nc2cc(C)c(C)cc2[N+](=O)[O-])cc1,19.5% (inactive),-12.7%,,
O=C(Nc1cccnc1)c1ccc2c(c1)C(=O)N(CC1CCCO1)C2=O (configuration not stated),-113% (inactive),5.85%,,
Cc1cccc(C)c1NC(=O)N1C2CCC1CC(O)(c1cccnc1)C2 (configuration not stated),0.613% (inactive),9.99%,,
CCCCn1c(=O)[nH]c(=O)c2c1nc(Cn1ncc(Cl)c(Cl)c1=O)n2CCC,,-17.5%,9.2 µM (active),
Cc1cccc(C)c1NC(=O)CN(C)C(=O)/C=C/c1cccs1,26% (inactive),-17%,,
COc1ccc(/C(C)=C2\SC(=S)N(CCC(=O)O)C2=O)cc1,,7.05%,16.4 µM (active),
Cc1nc(N)nc(Nc2ccc(Cl)cc2)c1Br,,17.2%,,inactive
CN1CCN(C(=O)c2cc(Cl)ccc2NC(=O)c2ccc(Cl)cc2Cl)CC1,-0.54% (inactive),,,
O=C(COc1ccccc1Br)N1CCNC1=O,10.5% (inactive),-13%,,
N#C/C(=C(/O)c1ccc([N+](=O)[O-])o1)c1nc2ccccc2[nH]1,-16.9% (inactive),-1.26%,,
COC(=O)c1c(NC(=O)c2ccc(N(C)S(=O)(=O)c3ccc(C)cc3)cc2)sc2c1CCCC2,8.28% (inactive),-4.01%,,
O=C(c1cc(-c2ccc(O)cc2)on1)N1CCN(c2ccc(F)cc2)CC1,,-16.1%,,inactive
COc1ccc(CNC(=O)[C@H](C)NC(=O)C2CCN(S(=O)(=O)c3ccc(C)cc3)CC2)cc1,,-4.43%,,inactive
Cc1ccccc1CN(C)C(C)C(=O)NCc1ccccc1 (configuration not stated),7.5% (inactive),16.8%,,
CN(C)C(=O)N1CCN(C(=O)N2CCOCC2)CC1,0.227% (inactive),3.54%,,
COc1ccccc1-n1c(C)cc(SC)c(C(C)=O)c1=S,,,,inactive
O=C(NCCc1csc(-c2cccnc2)n1)c1ccco1,1.09% [at 9.22 µM] (inactive),14.6%,,
CCc1ccc(NC(=O)C(=S)NC2CCCCC2)cc1,0.149% (inactive),1.88%,,

Structure (SMILES),"lipid storage change, negative = inhibition",cell number change,Potency,outcome
COc1ccc(S(=O)(=O)CCC(=O)Nc2ccc(OC)cc2OC)cc1,,-8.69%,,inactive
O=C(O)CC(C(=O)Nc1ccc(F)cc1)C1CCCO1 (configuration not stated),-20.6% (inactive),-13.3%,,
Cc1ccc(NC(=O)OCc2cc(-c3ccccc3)on2)cc1,23.7% (inactive),4.96%,,
Cc1ccc(-c2csc3ncnc(SCC(=O)NCc4ccc5c(c4)OCO5)c23)cc1,,-1.52%,,inactive
COc1ccc(C2=NS(=O)(=O)N(C)C(C(=O)Nc3cc(C)ccc3O)=C2)cc1OC,4.1% (inactive),4.03%,,
COc1cccc(NC(=O)c2ccn(C)n2)c1,-6.25% (inactive),-7.57%,,
CCOc1ccc(NS(=O)(=O)c2ccc(C(=O)N3CC(C)OC(C)C3)cc2)cc1 (configuration not stated),,-12.2%,25.9 µM (active),
CCCS(=O)(=O)N1CCC(C(=O)NCC2CCCO2)CC1 (configuration not stated),,,,inactive
CCN(CC)CCN(Cc1cc2cc3c(cc2[nH]c1=O)OCCO3)C(=O)NC1CCCCC1,,4.42%,16.4 µM (active),
COc1ccc(N2CCN(C(=O)CSc3nnc4c5cc(C)ccc5n(C)c4n3)CC2)cc1,-3.64% (inactive),15.5%,,
O=C(COC(=O)c1c2c(nc3ccccc13)CCCC2)c1cccs1,-22.3% (inactive),9.93%,,
Cc1cccc(NC(=O)CS(=O)(=O)c2cn(C)c3ccccc23)c1,,-0.98%,,inactive
COCCOCC(=O)Nc1ccc(S(=O)(=O)Nc2cc(C)nc(C)n2)cc1,-12.7% (inactive),21.3%,,
CC1CCCN(C(=O)Cn2c3ccccc3c3nc4n(c(=O)c32)CCS4)C1 (configuration not stated),,-9.4%,7.31 µM (active),
COc1ccccc1N(C)S(=O)(=O)c1ccc(C(=O)O)cc1,,-4.33%,,inactive
CCOC(=O)C1=C(C)NC(=O)NC1c1cccc(O)c1 (configuration not stated),,0.128%,20.6 µM (active),
O=C(COC(=O)c1ccccn1)Nc1cccc(Cl)c1Cl,10.9% (inactive),-0.814%,,
CCOC(=O)c1[nH]c2ccccc2c1NC(=O)c1nonc1C,,103%,2.06 µM (active),
N/C(=N/O)c1nc(N2CCCC2)nc(N2CCCC2)n1,11.2% (inactive),6.44%,,
c1ccc(N2CC[N+]3(CCCC3)CC2)nc1,3.09% (inactive),0.943%,,
Cc1cccc(-c2noc(CN(C(=O)C34CC5CC(CC(C5)C3)C4)C(C)C)n2)c1,,15.9%,,inactive
Cc1cc(/C=N/Nc2nc(N3CCOCC3)nc(N3CCOCC3)n2)c(C)n1-c1ccccc1,0.381% (inactive),2.32%,,
COc1ccccc1NC(=O)N1CCCC1,8.15% (inactive),1.33%,,

Structure (SMILES),"lipid storage change, negative = inhibition",cell number change,Potency,outcome
N#CCOc1ccccc1/C=C/c1nc2ccccc2c(=O)[nH]1,,5.41%,0.82 µM (active),
COc1ccc(CCNS(=O)(=O)c2ccc(Br)cc2)cc1OC,10.6% (inactive),-6.93%,,
CCN(CC(=O)Nc1cccc(S(=O)(=O)N2CCOCC2)c1)Cc1ccccc1,-10.6% [at 0.0737 µM] (inactive),,,
Cc1cc(C)c(OCCCCN(C)Cc2ccccc2)c(C)c1,,-22%,7.31 µM (active),
CCn1c(=S)sc2c(=O)n(CC(=O)Nc3ccccc3)c(C)nc21,,22.9%,,inactive
O=c1oc2ccccc2c(N2CCCCC2)c1CN1CCCC1,6.55% (inactive),20.3%,,
CC(C(=O)NC(C)(C)C)N(Cc1cccs1)C(=O)CCN1CCc2ccccc21 (configuration not stated),6.26% (inactive),1.12%,,
Nc1nc(N)nc(-c2cc([N+](=O)[O-])ccc2O)n1,,-17.3%,,inactive
COc1ccccc1NC(=S)NCc1ccc(F)cc1,,-1.4%,11.6 µM (active),
O=C(NCCc1ccccc1)C(=O)NN=C1CCCC1,,6%,29.1 µM (active),
CCn1c(=O)c2sccc2n2c(CCCC(=O)NC3CCN(Cc4ccccc4)CC3)nnc12,,,,inactive
C=CCNc1nc2c(c(=O)[nH]c(=O)n2C)n1CC(O)COc1ccc2ccccc2c1 (configuration not stated),9.91% (inactive),-2.59%,,
O=C(Nc1ccccc1[N+](=O)[O-])C1(c2ccccc2)CCOCC1,13.6% (inactive),-9.86%,,
CC(=O)N/N=C(\C)CC(=O)Nc1cccc(C(F)(F)F)c1,-3.97% (inactive),5.44%,,
COCCN1CN=C(Nc2nc(C)c3ccc(C)cc3n2)NC1,7.94% (inactive),3.94%,,
COc1ccc(CNC(=O)C(C)n2nc(C)c3c(C)n(-c4ccccc4)nc3c2=O)c(OC)c1 (configuration not stated),6.4% (inactive),1.47%,,
COc1ccccc1/C=C/C1C(C(=O)OCC(C)C)=C(C)N=C2SCCC(=O)N21 (configuration not stated),3.95% (inactive),9.42%,,
Cn1c(=O)c2c(nc(SCC(=O)N3CCCCCC3)n2C)n(C)c1=O,2.93% (inactive),8.11%,,
COC(=O)c1c(NC(=O)CC2Nc3ccccc3NC2=O)sc(C)c1C (configuration not stated),-27% (inactive),18.7%,,
COc1cc2c(cc1NC(=O)c1cccnc1)CCCC2,13.4% (inactive),-6.97%,,
CCOC(=O)c1ccc(NC(=S)N2CCCC(C)C2)cc1 (configuration not stated),-12.9% (inactive),4.19%,,
